PubChem BioAssay AID1159580 (chemical genetic matrix, 2015)
Hit rate of the full screen: of about 5,500 compounds, about 2,000 (36%) were called active. About 18% were inconclusive and are not listed. This is one part of the list. A number with no mark means an inactive call. Cut-off read from the data, not from the text of the source: active = normalized growth mostly below about 0.91 (no sharp cut-off); inconclusive = no clear call, values can overlap the other calls; inactive = mostly above about 0.92.

Test: chemical genetic growth profiling, strain panel (AID 1159580);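 note: tested at 20 µM; growth read once vehicle control cultures reached saturation at 30 °C; 1 = growth at the plate median or of vehicle wells; lower values mean less growth of the strain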
Conditions: S. cerevisiae deletion strains, growth OD

CO/N=C(\C(=O)NC1C(=O)N2C(C(=O)O)=C(COC(N)=O)CSC12)c1ccco1 (stereo unspecified)
normalized growth (locus YJR066W, strain TOR1, active compounds read low): 0.972
normalized growth (locus YKL009W, strain mrt4, active compounds read low): 0.311 (active)
normalized growth (locus YKL068W, active compounds read low): 0.575 (active)
normalized growth (locus YKL085W, strain MDH1 (second series), active compounds read low): 0.0978 (active)
normalized growth (locus YKL085W, strain MDH1, active compounds read low): 0.0978 (active)
normalized growth (locus YKL160W, strain elf1, active compounds read low): 0.961
normalized growth (locus YKL190W, strain CNB1, active compounds read low): 0.0476 (active)
normalized growth (locus YKR001C, strain vps1, active compounds read low): 0.0619 (active)
normalized growth (locus YKR026C, strain gcn3, active compounds read low): 0.98
normalized growth (locus YKR091W, strain srl3, active compounds read low): 0.98
normalized growth (locus YLL001W, strain dnm1, active compounds read low): 0.944
normalized growth (locus YLL026W, active compounds read low): 0.991
normalized growth (locus YLL041C, strain sdh2, active compounds read low): 0.971
normalized growth (locus YLR027C, strain aat2, active compounds read low): 0.981
normalized growth (locus YLR039C, strain RIC1, active compounds read low): 0.0948 (active)
normalized growth (locus YLR058C, strain SHM2, active compounds read low): 0.0436 (active)
normalized growth (locus YLR102C, strain apc9, active compounds read low): 0.0609 (active)
normalized growth (locus YLR113W, strain HOG1, active compounds read low): 1.07
normalized growth (locus YLR221C, strain rsa3, active compounds read low): 0.956
normalized growth (locus YLR258W, strain gsy2, active compounds read low): 0.975
normalized growth (locus YLR262C, strain YPT6 (second series), active compounds read low): 0.967
normalized growth (locus YLR262C, strain YPT6, active compounds read low): 0.107 (active)
normalized growth (locus YLR268W, strain sec22, active compounds read low): 0.0592 (active)
normalized growth (locus YLR320W, strain mms22, active compounds read low): 0.93
normalized growth (locus YLR330W, strain CHS5, active compounds read low): 0.053 (active)
normalized growth (locus YLR342W, strain FKS1 (second series), active compounds read low): 0.0595 (active)
normalized growth (locus YLR342W, strain FKS1, active compounds read low): 0.972
normalized growth (locus YLR357W, strain rsc2, active compounds read low): 0.963
normalized growth (locus YLR370C, strain arc18, active compounds read low): 0.963
normalized growth (locus YLR371W, strain rom2, active compounds read low): 0.0612 (active)
normalized growth (locus YLR384C, strain iki3, active compounds read low): 0.968
normalized growth (locus YLR418C, strain cdc73, active compounds read low): 0.096 (active)
normalized growth (locus YML016C, strain PPZ1, active compounds read low): 0.0484 (active)
normalized growth (locus YML032C, strain rad52, active compounds read low): 0.0647 (active)
normalized growth (locus YML120C, strain ndi1, active compounds read low): 0.965
normalized growth (locus YML124C, strain tub3, active compounds read low): 0.0613 (active)
normalized growth (locus YMR058W, strain fet3, active compounds read low): 0.968
normalized growth (locus YMR078C, strain ctf18, active compounds read low): 0.0716 (active)
normalized growth (locus YMR125W, strain sto1, active compounds read low): 0.979
normalized growth (locus YMR129W, active compounds read low): 0.983
normalized growth (locus YMR205C, strain PFK2, active compounds read low): 0.949
normalized growth (locus YMR223W, strain ubp8, active compounds read low): 0.0609 (active)
normalized growth (locus YMR231W, strain pep5, active compounds read low): 0.968
normalized growth (locus YMR263W, strain SAP30, active compounds read low): 0.0627 (active)
normalized growth (locus YMR307W, strain GAS1, active compounds read low): 0.13 (active)
normalized growth (locus YNL067W, strain RPL9B, active compounds read low): 0.0518 (active)
normalized growth (locus YNL071W, strain lat1, active compounds read low): 0.974
normalized growth (locus YNL183C, strain NPR1, active compounds read low): 0.966
normalized growth (locus YNL209W, strain ssb2, active compounds read low): 0.985
normalized growth (locus YNL233W, strain BNI4, active compounds read low): 0.061 (active)
normalized growth (locus YNL248C, strain rpa49, active compounds read low): 0.966
normalized growth (locus YNL250W, strain rad50, active compounds read low): 0.297 (active)
normalized growth (locus YNL271C, strain bni1, active compounds read low): 0.224 (active)
normalized growth (locus YNL298W, strain CLA4, active compounds read low): 0.235 (active)
normalized growth (locus YNL307C, strain MCK1, active compounds read low): 0.0668 (active)
normalized growth (locus YNL322C, strain KRE1 (second series), active compounds read low): 0.969
normalized growth (locus YNL322C, strain KRE1, active compounds read low): 0.0494 (active)
normalized growth (locus YNR049C, strain mso1, active compounds read low): 0.978
normalized growth (locus YNR052C, strain pop2, active compounds read low): 0.0644 (active)
normalized growth (locus YOL012C, strain htz1): 0.173 (active)
normalized growth (locus YOL147C, strain pex11, active compounds read low): 0.0578 (active)
normalized growth (locus YOR001W, strain rrp6, active compounds read low): 0.984
normalized growth (locus YOR061W, strain CKA2, active compounds read low): 0.0318 (active)
normalized growth (locus YOR069W, strain VPS5, active compounds read low): 0.0536 (active)
normalized growth (locus YOR070C, strain gyp1, active compounds read low): 0.988
normalized growth (locus YOR080W, strain dia2, active compounds read low): 0.986
normalized growth (locus YOR083W, strain WHI5, active compounds read low): 0.953
normalized growth (locus YOR106W, strain vam3, active compounds read low): 0.951
normalized growth (locus YOR136W, strain idh2, active compounds read low): 0.067 (active)
normalized growth (locus YOR144C, strain elg1, active compounds read low): 0.0595 (active)
normalized growth (locus YOR184W, strain ser1, active compounds read low): 0.062 (active)
normalized growth (locus YOR231W, strain MKK1, active compounds read low): 1.06
normalized growth (locus YOR265W, strain rbl2, active compounds read low): 0.991
normalized growth (locus YOR270C, strain vph1, active compounds read low): 0.96
normalized growth (locus YOR290C, strain snf2, active compounds read low): 0.958
normalized growth (locus YOR316C, strain cot1, active compounds read low): 0.0579 (active)
normalized growth (locus YPL051W, strain arl3, active compounds read low): 0.97
normalized growth (locus YPL078C, strain atp4, active compounds read low): 0.957
normalized growth (locus YPL106C, strain sse1, active compounds read low): 0.941
normalized growth (locus YPL240C, strain hsp82, active compounds read low): 0.982
normalized growth (locus YPL256C, strain CLN2, active compounds read low): 1.07
normalized growth (locus YPR119W, strain clb2, active compounds read low): 0.0597 (active)
normalized growth (locus YPR141C, strain kar3, active compounds read low): 0.56 (active)
normalized growth (locus YPR163C, strain tif3, active compounds read low): 0.0674 (active)
normalized growth (locus YPR167C, strain met16, active compounds read low): 0.0656 (active)
normalized growth (strain wtn01, active compounds read low): 0.0569 (active)
